# Results taken from PubChem BioAssay AID1259374 (The Scripps Research Institute Molecular Screening Center, 2018).
# Screen size: about 650,000 compounds; about 5,900 (0.91%) were called active. Cut-off read from the data, not from the text of the source: active = inhibition above about 50%; inactive = the rest. Shown is part of a subset that was picked to be rich in actives.
# Target: Microphthalmia-associated transcription factor (Homo sapiens) (UniProt O75030)
# Assay: MITF inhibitors, primary screen, biochemical, AlphaScreen, human (AID 1259374);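 note: 0% = vehicle wells with protein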
# Details: AlphaScreen MITF homodimerization, bead proximity signal; at 2.6 µM; stronger effect = higher value
# Chain of Microphthalmia-associated transcription factor (Homo sapiens) (O75030 whole entry, looked up): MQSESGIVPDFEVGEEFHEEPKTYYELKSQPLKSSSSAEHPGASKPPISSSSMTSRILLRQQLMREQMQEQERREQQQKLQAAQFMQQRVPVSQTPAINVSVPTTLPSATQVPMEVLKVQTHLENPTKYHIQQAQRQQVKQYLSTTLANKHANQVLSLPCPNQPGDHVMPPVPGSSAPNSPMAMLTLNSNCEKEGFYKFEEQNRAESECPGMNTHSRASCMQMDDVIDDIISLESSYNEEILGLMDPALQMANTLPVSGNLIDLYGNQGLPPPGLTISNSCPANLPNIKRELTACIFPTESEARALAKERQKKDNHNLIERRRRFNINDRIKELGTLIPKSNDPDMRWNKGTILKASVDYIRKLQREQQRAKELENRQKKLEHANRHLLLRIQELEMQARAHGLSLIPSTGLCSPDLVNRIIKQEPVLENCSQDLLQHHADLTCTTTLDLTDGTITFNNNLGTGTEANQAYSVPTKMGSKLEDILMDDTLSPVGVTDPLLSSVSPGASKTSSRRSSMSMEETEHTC
row,SMILES,inhibition
1,Cc1cccc(CN2CCN(C3CCCCC3)CC2)c1,33.7% (inactive)
2,CN(C)c1ccc(C2/C(=C(/O)c3ccccc3)C(=O)C(=O)N2CCO)cc1 (centres undefined),-0.75% (inactive)
3,COc1ccc(NC(=O)C2CC(=O)N(c3ccc(Oc4ccccc4)cc3)C2)cc1 (centres undefined),12.4% (inactive)
4,O=C(COc1ccc(Cl)cc1Cl)Nc1ccc(Br)cn1,9.36% (inactive)
5,COc1ccccc1C(=O)N1CCN=C1SCc1cccnc1,-16.8% (inactive)
6,Cc1cc2c(cc3c(=O)n(CC(=O)N4CCCCCC4)nc(C)n32)s1,19.7% (inactive)
7,CCCCCNC(=O)COc1ccccc1C#N,-3.44% (inactive)
8,Cc1ccccc1C(=O)Nc1ccc(S(=O)(=O)NCc2ccccc2)cc1,5.75% (inactive)
9,CO[C@@H](C1CCCCC1)[C@@H](C)[C@H](OCc1cccc(Br)c1)[C@@H](C)CO,-6.84% (inactive)
10,O=C(COC(=O)c1ccco1)Nc1ccc(Cl)c(Cl)c1,-6.47% (inactive)
11,COc1cccc(CN2CCN3C(=O)[C@H]4CCCN4C(=O)[C@H]3C2)c1,-17.2% (inactive)
12,CC1(C)CC(=O)C2=C(C1)Nc1ccccc1N(C(=O)Cc1ccccc1)C2c1ccc(-c2ccc([N+](=O)[O-])cc2)o1 (centres undefined),65.2% (active)
13,COc1ccc(-c2nc(Nc3cc(OC)c(OC)c(OC)c3)c3[nH]cnc3n2)cc1,63.2% (active)
14,COc1ccc2nc(N3CCN(CCNC(=O)c4ccco4)CC3)sc2c1,-9.88% (inactive)
15,Cc1ccccc1S(=O)(=O)Cc1ccc(C(=O)NCCCN2CCCCCC2)o1,-6.96% (inactive)
16,Cc1cccc(C(=O)Nc2ccc3oc(-c4ccc(Cl)c(Cl)c4)nc3c2)c1,6.63% (inactive)
17,CCc1ccc(NC(=O)C(=O)NCCCN2CCOCC2)cc1,12.7% (inactive)
18,CC(=O)c1ccc(NC(=O)C(C)NCc2ccc(C)cc2)cc1 (centres undefined),76% (active)
19,O=C(CN(Cc1ccccc1)S(=O)(=O)c1ccc(F)cc1)NCCc1ccccc1,-7.64% (inactive)
20,COC(=O)c1sc(NC(=O)c2ccncc2)c(C#N)c1C,22.1% (inactive)
21,CC1CCN(c2cc(NCC(=O)O)c3c4c(onc24)-c2ccccc2C3=O)CC1,51.3% (active)
22,Cc1noc(C)c1-c1cccc(C(=O)NCCCN2CCCC2=O)c1,12.4% (inactive)
23,O=C(COc1ccc(Cl)cc1Cl)Nc1cccc(Br)c1,-1.08% (inactive)
24,O=C(Nc1cncc(-c2ccncc2)c1)C1COc2ccccc2O1 (centres undefined),17.1% (inactive)

row,SMILES,inhibition
1,CCN1CCN(CCOc2ccc(-c3ccccc3)cc2)CC1,76.4% (active)
2,COc1cc(C(=O)NC(c2ccccc2Cl)c2cc([N+](=O)[O-])c3cccnc3c2O)cc(OC)c1OC (centres undefined),24.9% (inactive)
3,COc1cccc(C(=O)N2CCN(C(=O)c3cccc(OC)c3)CC2)c1,-5.18% (inactive)
4,COc1cccc(C(=O)NC(c2cccc([N+](=O)[O-])c2)c2cc(Cl)c3cccnc3c2O)c1 (centres undefined),4.72% (inactive)
5,Cc1ccc(NC(=O)Cn2c(=O)[nH]n(-c3ccccc3)c2=O)cc1C,-10.5% (inactive)
6,Cc1ccc(/C=C(\C#N)C(N)=O)c(C)c1,6.24% (inactive)
7,Cc1ccc(C)c(OCCN2CCOCC2)c1C,54.9% (active)
8,Cc1ccc(C)c(NC(=S)N(Cc2ccccc2C)CC2CCC(C(=O)O)CC2)c1 (centres undefined),13.3% (inactive)
9,CCOC(=O)C1=C(C)N=C2SCC(=O)N2C1c1cc(OC)c(OC)c(OC)c1 (centres undefined),15.1% (inactive)
10,O=c1[nH]cnc2nc(N/N=C/c3ccc(Cl)cc3)[nH]c12,-5.83% (inactive)
11,O=C(Cc1ccccc1)NC(c1ccc(Cl)cc1)c1ccc2cccnc2c1O (centres undefined),-1.99% (inactive)
12,O=C(N/N=C\c1ccc(Cl)cc1Cl)c1ccccc1O,9.14% (inactive)
13,COc1ccc(CN2CCC3(CC2)CC3C(=O)NCc2ccccc2C(F)(F)F)cc1O (centres undefined),0.47% (inactive)
14,O=C(CN1CCSCC1)N/N=C/c1ccc(F)cc1,47% (inactive)
15,COc1ccc(CN2CCN(Cc3cccnc3)CC2)cc1OCc1ccccc1,75.8% (active)
16,O=C1NC(=S)N(c2ccccc2)C(=O)/C1=C/c1ccccc1,17.4% (inactive)
17,CCOc1ccc(Cl)cc1/C=C1/SC(=S)N(CCC(=O)O)C1=O,-26.2% (inactive)
18,O=C(Nc1sc2c(c1C(=O)Nc1ccccc1)CCCCC2)c1ccncc1,17.1% (inactive)
19,Cc1ccc(NC(=O)Nc2nnc(CC(=O)Nc3ccccc3C)s2)cc1C,17.1% (inactive)
20,COc1ccc(C(=O)COC(=O)CNS(=O)(=O)/C=C/c2ccc(C)cc2)cc1OC,74.8% (active)
21,CCc1ccc(N=c2oc3c(C)ncc(CO)c3cc2C(N)=S)cc1,3.64% (inactive)
22,CC(C)OC(=O)C1=c2/c(=C/c3ccco3)c(N)c(C#N)n2C(=O)C(c2ccco2)S1 (centres undefined),14.9% (inactive)
23,CCC(C)NCCOCCOc1cc(C)cc(C)c1C (centres undefined),70.4% (active)
24,CCOC(=O)c1cc(-c2ccc(O)c(OC)c2)no1,-12.8% (inactive)

row,SMILES,inhibition
1,O=c1cc(CNc2ccc(S(=O)(=O)N3CCCC3)cc2)c2cc3c(cc2o1)CCC3,10.1% (inactive)
2,Cc1ccc(C2/C(=C(/O)c3ccc(Cl)cc3)C(=O)C(=O)N2CCN(C)C)cc1 (centres undefined),-18.6% (inactive)
3,CCc1cccc(OCCOCCn2ccnc2)c1,65.1% (active)
4,O=C(O)C1C2C=CC(O2)C1C(=O)Nc1nccs1 (centres undefined),81.7% (active)
5,COc1cc(Nc2ncnc3c2nc(N2CCOCC2)n3C(C)C)cc(OC)c1OC,54.5% (active)
6,O=C(NCCc1ccccc1)c1ccc(Cn2c(=S)[nH]c3cc4c(cc3c2=O)OCO4)cc1,13.8% (inactive)
7,CC(=O)Nc1ccc(OCC(O)CN2CCN(c3cccc(C(F)(F)F)c3)CC2)cc1 (centres undefined),10.8% (inactive)
8,CN1C(=O)c2ccc(NC(=O)c3c(F)cccc3F)cc2C1=O,4.14% (inactive)
9,CCCCCOc1ccc(OC(=O)c2ccc(-c3ccc(CCC)cn3)cc2)cc1,57.3% (active)
10,COc1cc(/C=C(/C#N)C(N)=S)c(Br)cc1O,24.1% (inactive)
11,O=C(Nc1cccc(-c2nc3cccnc3s2)c1)C(F)(F)F,-3.61% (inactive)
12,Cn1c(N)c(C(=O)CSc2ncnc3nc[nH]c23)c(=O)n(C)c1=O,10.9% (inactive)
13,N#Cc1ccc(NC(=O)c2ccccc2C(=O)O)cc1,4.7% (inactive)
14,CCC(C)NCC(=O)Nc1cccc(C)c1C (centres undefined),-0.21% (inactive)
15,CCOc1ccc(Nc2n[nH]c(C)c2[N+](=O)[O-])cc1,-3.22% (inactive)
16,O=C(Nc1cccs1)N1CCC(Cn2c(COc3ccccc3)nc3ccccc32)CC1,12.3% (inactive)
17,Brc1cccc(CN2CCN(Cc3cccnc3)CC2)c1,77.7% (active)
18,COc1ccc2c(c1)CC(C(=O)Nc1ccc(-c3cn[nH]c3)cc1OCc1ccccc1)CO2 (centres undefined),62.3% (active)
19,O=C(Nc1ccc(F)cc1F)c1cc([N+](=O)[O-])ccc1Cl,-3.07% (inactive)
20,Cc1cc(OCC(O)CNCC(C)O)c(C(C)C)cc1Cl (centres undefined),0.85% (inactive)
21,Cc1nccn1CC(O)COc1ccc(Br)cc1 (centres undefined),4.86% (inactive)
22,Cc1ccc2[nH]c3nc(N/N=C/c4ccc(N(C)C)cc4)nnc3c2c1,15.6% (inactive)
23,CN(C)c1cc(NCCN2CCC3(CC2)OCCO3)c2c3c(onc13)-c1ccccc1C2=O,50.7% (active)
24,O=C(Nc1ccc(N2CCC(NCc3ccc4c(c3)OCO4)CC2)cc1)C1CCCC1,-10.3% (inactive)

row,SMILES,inhibition
1,COc1ccc(CN2CCN(C(=O)c3cccc(Cl)c3)CC2)cc1OC,27.7% (inactive)
2,CCOc1cccc(/C=N/NC(=O)COc2cccc(C)c2C)c1O,2.99% (inactive)
3,COc1ccccc1N(CN1CCCC1=O)C(=O)c1cc(C)cc(C)c1,3.77% (inactive)
4,CN1CCN(CCOCCOc2ccc3c(c2)CCC3)CC1,11.3% (inactive)
5,COc1cc(CN2CCN(C(=O)c3cc(OC)c(OC)c(OC)c3)CC2)cc(OC)c1O,-11% (inactive)
6,CCN(CC)C(=O)C1CCCN(Cc2cccc(Cl)c2)C1 (centres undefined),55.2% (active)
7,CCOC(=O)N/N=C/c1ccc(OS(=O)(=O)c2ccc(C)cc2)c(OC)c1,2.78% (inactive)
8,CCCS(=O)(=O)N1CCN(c2ccc(C)nn2)CC1,1.44% (inactive)
9,Cc1ccc(Nc2nc3nonc3nc2N2CCN(C(=O)c3ccccc3)CC2)cc1Cl,2.8% (inactive)
10,O=C1N=C(N2CCCC2)S/C1=C/c1ccc(-c2ccccc2[N+](=O)[O-])o1,18.4% (inactive)
11,COc1ccc(Br)cc1CN1CCN(CCOCCO)CC1,66.6% (active)
12,CC1=C(C(=O)OC2CCCC2)C(c2ccc(C)o2)C2=C(CCCC2=O)N1 (centres undefined),2.33% (inactive)
13,COc1cccc(C(=O)NCCSc2ncc(-c3ccc(C)cc3)[nH]2)c1,8.31% (inactive)
14,Cc1ccc2nc(CN3CCN(C=O)CC3)nc(N3CCSCC3)c2c1,-5.97% (inactive)
15,Cc1ccc(OCCN2CCNCC2)cc1C,9.7% (inactive)
16,OCCNCCCOc1ccc(I)cc1,-4.92% (inactive)
17,N#CCSc1nc2[nH]ncc2c(=O)n1-c1cccc(C(F)(F)F)c1,1.44% (inactive)
18,O=C(CCc1ccc2c(c1)OCO2)N1CCC(c2[nH]ncc2-c2ccccc2)CC1,-0.09% (inactive)
19,Cc1cccc(CSc2n[nH]c(=O)[nH]c2=O)c1,58.5% (active)
20,CCCCC(=O)N1CCN(c2ccccc2OCC)CC1,-2.97% (inactive)
21,CN(C)/C=C/C=C/C=C1\CCC\C(=C/C=C/C=C/N(C)C)C1=O,98.9% (active)
22,Cc1cccc(NC(=O)CC[C@H]2CN(Cc3ccccc3)CC[C@H]2N(C)C)c1,-2.16% (inactive)
